# Data as given in the supplement of paper PMC9262897, “Low-cost anti-mycobacterial drug discovery using engineered E. coli” (Nature Communications, 2022).
# Structures can show the parent of a compound that is named as a salt. ± gives the standard deviation of the averaged measurements.
# Legend:
# Assay in all cases: growth (OD600 after 10 h); higher = more growth (less inhibition)
# [1] = test system: E. coli TESEC Alr+ wild-type control; conditions: compound 0.1 mM; raw OD600 reference: median of DMSO wells 0.241, cell-free background 0.041
# Experimental: (§1)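 TESEC Mtb Alr E. coli, or the Alr+ wild-type control, in 384-well plates with Prestwick library compounds at 0.1 mM and 1% DMSO, across arabinose induction levels of 1E3 to 1E7 nM. Growth is read as OD600 after 10 h at 37 °C in triplicate biological replicates.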
# E. coli TESEC Mtb Alr [2] = conditions: compound 0.1 mM
# Experimental: as §1
# E. coli TESEC Mtb Asd = conditions: compound 0.1 mM
# Experimental: (§2)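 TESEC E. coli strains in which the native enzyme is deleted and replaced by arabinose-inducible Mtb Asd, DapB, CysH or TrpD, each grown in its selective medium. Strains were screened against the Prestwick library at 0.1 mM and 1% DMSO in 384-well format at low and high arabinose induction. Growth is read as OD600 after 10 h in triplicate.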
# E. coli TESEC Mtb DapB = conditions: compound 0.1 mM
# Experimental: as §2
# [3] = test system: E. coli TESEC Alr+ wild-type control; conditions: compound 0.1 mM; raw OD600 reference: median of DMSO wells 0.49, cell-free background 0.052
# Experimental: (§3)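 TESEC Mtb Alr E. coli (ΔaraC ΔtolC ΔentC Δalr ΔdadX, arabinose-inducible Mtb Alr) or the Alr+ wild-type control strain, grown in defined M9-fructose medium without D-alanine in 96-well plates with Prestwick library compounds at 0.1 mM and 1% DMSO. Low Alr induction is 0.1 µM arabinose and high induction is 10 mM arabinose.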
# E. coli TESEC Mtb Alr [4] = conditions: compound 0.1 mM; remark: listed apart in the source
# Experimental: as §3
# [5] = arabinose 1000 nM, raw OD600 reference: median of DMSO wells 0.294, cell-free background 0.041
# [6] = arabinose 10000 nM, raw OD600 reference: median of DMSO wells 0.264, cell-free background 0.041
# [7] = arabinose 100000 nM, raw OD600 reference: median of DMSO wells 0.201, cell-free background 0.041
# [8] = arabinose 1000000 nM, raw OD600 reference: median of DMSO wells 0.193, cell-free background 0.041
# [9] = arabinose 10000000 nM, raw OD600 reference: median of DMSO wells 0.146, cell-free background 0.041
# [10] = arabinose induction (level): High, raw OD600 reference: median of DMSO wells 0.331, cell-free background 0.041
# [11] = arabinose induction (level): Low, raw OD600 reference: median of DMSO wells 0.417, cell-free background 0.041
# [12] = arabinose induction (level): High, raw OD600 reference: median of DMSO wells […], cell-free background 0.041
# [13] = arabinose induction (level): Low, raw OD600 reference: median of DMSO wells 0.227, cell-free background 0.041
# [14] = arabinose 100 nM, raw OD600 reference: median of DMSO wells 0.413, cell-free background 0.052
# [15] = arabinose 10000000 nM, raw OD600 reference: median of DMSO wells […], cell-free background 0.052
Structure (SMILES),growth [1],growth (E. coli TESEC Mtb Alr [2]; [5]),growth (E. coli TESEC Mtb Alr [2]; [6]),growth (E. coli TESEC Mtb Alr [2]; [7]),growth (E. coli TESEC Mtb Alr [2]; [8]),growth (E. coli TESEC Mtb Alr [2]; [9]),growth (E. coli TESEC Mtb Asd; [10]),growth (E. coli TESEC Mtb Asd; [11]),growth (E. coli TESEC Mtb DapB; [12]),growth (E. coli TESEC Mtb DapB; [13]),growth [3],growth (E. coli TESEC Mtb Alr [4]; [14]),growth (E. coli TESEC Mtb Alr [4]; [15])
COC(=O)[C@@H]1[C@H]2C[C@H]3c4[nH]c5ccccc5c4CCN3C[C@@H]2CC[C@@H]1O [Yohimbine hydrochloride],0.217 ± 0.0081,0.28 ± 0.007,0.265 ± 0.0075,0.176 ± 0.011,0.142 ± 0.0078,0.142 ± 0.0022,0.163 ± 0.031,0.318 ± 0.074,0.166 ± 0.01,0.19 ± 0.012,0.525 ± 0.13,0.409 ± 0.011,0.343 ± 0.031
OC(CCN1CCCC1)(c1ccccc1)C1CCCCC1 (stereo not given) [Procyclidine hydrochloride],0.206 ± 0.018,0.297 ± 0.018,0.266 ± 0.0065,0.194 ± 0.011,0.163 ± 0.0092,0.148 ± 0.0059,0.314 ± 0.14,0.473 ± 0.055,0.177 ± 0.026,0.245 ± 0.033,0.573 ± 0.041,0.412 ± 0.009,0.317 ± 0.0092
CNCCC(Oc1ccccc1OC)c1ccccc1 (stereo not given) [Nisoxetine hydrochloride],0.206 ± 0.015,0.258 ± 0.011,0.2337 ± 0.0022,0.173 ± 0.004,0.153 ± 0.0049,0.139 ± 0.0023,0.247 ± 0.049,0.405 ± 0.026,0.149 ± 0.031,0.2 ± 0.018,0.566 ± 0.12,0.4 ± 0.011,0.346 ± 0.018
CC(C)(C)NC(=O)[C@@H]1CN(Cc2cccnc2)CCN1C[C@@H](O)C[C@@H](Cc1ccccc1)C(=O)N[C@H]1c2ccccc2C[C@H]1O [Indinavir sulfate],0.2105 ± 0.00051,0.293 ± 0.014,0.241 ± 0.0041,0.221 ± 0.02,0.149 ± 0.0054,0.139 ± 0.004,0.239 ± 0.05,0.403 ± 0.025,0.216 ± 0.0067,0.286 ± 0.022,0.558 ± 0.12,0.422 ± 0.014,0.281 ± 0.01
CC1(C)NC(=O)N(c2ccc([N+](=O)[O-])c(C(F)(F)F)c2)C1=O [Nilutamide],0.216 ± 0.017,0.273 ± 0.0069,0.256 ± 0.003,0.189 ± 0.012,0.153 ± 0.0033,0.142 ± 0.0062,0.281 ± 0.1,0.399 ± 0.042,0.194 ± 0.012,0.252 ± 0.0066,0.552 ± 0.064,0.396 ± 0.013,0.295 ± 0.017
NCc1ccc(S(N)(=O)=O)cc1 [Mafenide hydrochloride],0.248 ± 0.0039,0.295 ± 0.021,0.259 ± 0.0097,0.187 ± 0.015,0.177 ± 0.0036,0.14 ± 0.0058,0.358 ± 0.018,0.41 ± 0.044,0.199 ± 0.0035,0.251 ± 0.032,0.418 ± 0.046,0.418 ± 0.0068,0.373 ± 0.018
Cn1c(=O)c2c(ncn2CC(O)CO)n(C)c1=O (stereo not given) [Diprophylline],0.253 ± 0.0057,0.271 ± 0.026,0.249 ± 0.013,0.197 ± 0.018,0.182 ± 0.0025,0.138 ± 0.0093,0.367 ± 0.021,0.452 ± 0.052,0.206 ± 0.0061,0.24 ± 0.017,0.45 ± 0.05,0.421 ± 0.0097,0.313 ± 0.057
CC[C@@H](CO)NCCN[C@@H](CC)CO [Ethambutol dihydrochloride],0.25 ± 0.0032,0.291 ± 0.023,0.255 ± 0.0099,0.216 ± 0.021,0.18 ± 0.0035,0.147 ± 0.0024,0.353 ± 0.067,0.39 ± 0.091,0.19 ± 0.0055,0.2 ± 0.022,0.476 ± 0.06,0.411 ± 0.0072,0.366 ± 0.015
COc1ccc(C2CNC(=O)C2)cc1OC1CCCC1 (stereo not given) [Rolipram],0.209 ± 0.0078,0.275 ± 0.012,0.29 ± 0.0047,0.177 ± 0.0086,0.198 ± 0.012,0.14 ± 0.0022,0.373 ± 0.044,0.425 ± 0.047,0.211 ± 0.0056,0.217 ± 0.0081,0.623 ± 0.011,0.4 ± 0.013,0.311 ± 0.019
Nc1ccn([C@@H]2CS[C@H](CO)O2)c(=O)n1 [Lamivudine],0.239 ± 0.0031,0.292 ± 0.011,0.262 ± 0.0097,0.211 ± 0.037,0.209 ± 0.0042,0.144 ± 0.0079,0.353 ± 0.0047,0.425 ± 0.021,0.18 ± 0.013,0.207 ± 0.016,0.563 ± 0.13,0.407 ± 0.0069,0.357 ± 0.0056
C=CCOc1ccccc1OCC(O)CNC(C)C (stereo not given) [Oxprenolol hydrochloride],0.2186 ± 0.001,0.281 ± 0.0082,0.271 ± 0.0046,0.1983 ± 0.00078,0.208 ± 0.023,0.141 ± 0.0071,0.332 ± 0.062,0.368 ± 0.013,0.204 ± 0.0052,0.225 ± 0.031,0.554 ± 0.095,0.414 ± 0.0042,0.357 ± 0.0083
CCOC(=O)N1CCC(=C2c3ccc(Cl)cc3CCc3cccnc32)CC1 [Loratadine],0.146 ± 0.0043,0.17 ± 0.0039,0.205 ± 0.0047,0.173 ± 0.0098,0.0897 ± 0.0023,0.103 ± 0.0051,0.175 ± 0.01,0.246 ± 0.023,0.195 ± 0.0081,0.179 ± 0.0076,0.402 ± 0.0043,0.391 ± 0.0066,0.0517 ± 0.00062
CC(=O)N(CC(C)C(=O)O)c1c(I)cc(I)c(N)c1I (stereo not given) [Iocetamic acid],0.213 ± 0.007,0.274 ± 0.0081,0.289 ± 0.0072,0.2 ± 0.01,0.265 ± 0.003,0.144 ± 0.0039,0.36 ± 0.022,0.268 ± 0.021,0.202 ± 0.018,0.202 ± 0.019,0.509 ± 0.026,0.183 ± 0.11,0.397 ± 0.011
CC(=O)OCC(=O)[C@@]1(O)[C@H](C)C[C@H]2[C@@H]3CCC4=CC(=O)C=C[C@]4(C)[C@@]3(F)[C@@H](O)C[C@@]21C [Dexamethasone acetate],0.167 ± 0.006,0.239 ± 0.041,0.226 ± 0.007,0.192 ± 0.017,0.119 ± 0.0023,0.1362 ± 0.00044,0.226 ± 0.034,0.356 ± 0.056,0.171 ± 0.017,0.233 ± 0.03,0.477 ± 0.033,0.396 ± 0.011,0.234 ± 0.018
O=C(C1CCCCC1)N1CC(=O)N2CCc3ccccc3C2C1 (stereo not given) [Praziquantel],0.207 ± 0.0042,0.251 ± 0.0052,0.237 ± 0.015,0.214 ± 0.021,0.167 ± 0.01,0.141 ± 0.0052,0.391 ± 0.074,0.278 ± 0.026,0.174 ± 0.0068,0.21 ± 0.027,0.447 ± 0.019,0.382 ± 0.0029,0.37 ± 0.025
